Source: PubChem BioAssay AID1851 (National Center for Advancing Translational Sciences (NCATS), 2009)
Where “and” joins values, the source holds several entries; their conditions need not be identical. Equal values may be shown once. Hit rate of the full screen: of about 16,000 compounds, about 5,100 (32%) were called active. Another 25% or so got no clear call; they are omitted. Some of the results follow. Unmarked numbers belong to inactive results. Calls come from the whole dose curve; as a rule, active = well fitted curve in the direction sought with a large enough effect; inconclusive = small, poorly fitted or top-dose-only effect, or effect the other way; inactive = no such curve, though single readings can be large or run the other way.
% is set by controls: 0 for no effect and ±100 for the full control effect.

What follows are compounds tested against Cytochrome P450 3A4 (Homo sapiens) (UniProt P08684) (assay: Cytochrome panel assay with activity outcomes). Conditions: recombinant CYP, pro-luciferin dealkylation, luminescence, p450-cyp3a4; series mostly up to 57.1 µM; activity, negative = inhibition: at the top concentration.
Sequence of Cytochrome P450 3A4 (Homo sapiens) (P08684 whole entry, looked up): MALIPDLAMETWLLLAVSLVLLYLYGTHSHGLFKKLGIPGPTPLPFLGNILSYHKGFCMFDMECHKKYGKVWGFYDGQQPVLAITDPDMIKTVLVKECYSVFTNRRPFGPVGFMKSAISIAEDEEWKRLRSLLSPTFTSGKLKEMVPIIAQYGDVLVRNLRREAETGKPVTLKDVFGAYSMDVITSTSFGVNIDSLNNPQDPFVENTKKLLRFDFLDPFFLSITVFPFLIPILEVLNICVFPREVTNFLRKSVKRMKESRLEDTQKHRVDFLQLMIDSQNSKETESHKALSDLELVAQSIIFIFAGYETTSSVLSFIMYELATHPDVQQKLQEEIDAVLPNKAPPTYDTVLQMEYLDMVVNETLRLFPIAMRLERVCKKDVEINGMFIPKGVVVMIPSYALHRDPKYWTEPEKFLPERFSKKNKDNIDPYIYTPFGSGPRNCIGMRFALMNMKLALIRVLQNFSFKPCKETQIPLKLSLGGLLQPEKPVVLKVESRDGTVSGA
In the case of `CCOC(=O)COc1c(OC)cc(Cl)cc1C1Nc2ccccc2C(=O)N1c1cccc(C)c1` (stereo not given), the AC50 is reported as 3.98 µM (active). For `O=C(CN1CCCC1)N/N=C/c1ccc(-c2cccc(Cl)c2)o1`, the activity, negative = inhibition was 13.8% [at 2.29 µM]. `O=C1CC(=O)C(n2cncn2)C(c2cccc(Cl)c2)C1` (stereo not given) was tested, and the AC50 was 0.501 µM (active). Compound `CC(C)C(=O)Cc1ccc2ccccc2n1` has an activity, negative = inhibition of -6.02% [at 11.4 µM]. For `CCOc1nnc(C)c2c(C)n(-c3ccc(Cl)cc3)nc12`, the “activity, negative = inhibition” value was -23.4%. With `O=C(CSc1nc2ccccc2c(=O)n1NC(=O)c1ccccc1)c1ccc(Cl)cc1` the AC50 was 14.1 µM (active). For `COc1ccc(C(=O)NCC(=O)OCc2cccc(Br)c2)cc1`, the AC50 was 7.94 µM (active). With `COc1ccc(N2C(=O)CC(S/C(N)=N/N=C(\C)c3cccs3)C2=O)cc1` (stereo not given) the AC50 was 14.1 µM (active). For `CCC/C=C(\CCC)C(NC(=O)Cc1ccccc1)c1ccc(C(=O)OC)cc1` (stereo not given), the AC50 was 3.98 µM (active). `CC(C)c1nc2ccccn2c1NC1CCCCC1` was tested, and the AC50 was 14.1 µM (active). For `c1cc(-c2sc(-c3ccncc3)c(-c3ccncc3)c2-c2ccncc2)ccn1`, the AC50 was 0.316 µM (active). For `COc1ccc(N(CC(=O)O)N=O)cc1`, the “activity, negative = inhibition” value was -6.51% [at 11.4 µM]. With `COc1cccc(-c2nc(NCc3cccs3)c3ccccc3n2)c1` the AC50 was 3.16 µM (active). `O=C(NCCO)c1cc2c(s1)CCC2` was tested, and the “activity, negative = inhibition” value was -2.01%. `Cc1ccc2c(c1)N[C@H](c1ccc(C(=O)O)cc1)c1cccn1-2` was tested, and the AC50 was 0.0501 µM (active). For `CC1=C(C(N)=O)C(c2ccccc2)n2nc(-c3ccncc3)nc2N1` (stereo not given), the AC50 was 11.2 µM (active). For `CC(C)c1ccccc1-n1c(SCC(=O)N2CCN(c3ccccc3)CC2)nnc1-c1cccnc1`, the AC50 was 0.501 µM (active). `C#CCCCO/N=C1/C[C@@H](O)[C@@H](O)[C@@H]2[C@@H]3C(=O)N(Cc4ccccc4)C(=O)[C@H]3CC[C@H]12` was tested, and the AC50 was 3.98 µM (active). For `CC1CCCC(C)N1C(=O)c1ccccc1Nc1ccc(SC(F)F)cc1` (stereo not given), the AC50 was 10 µM (active). For `CCCCCCCCC(=O)N/N=C/c1ccccn1`, the “activity, negative = inhibition” value was -18.3%. For `CCC/C=C(\CCC)C(NC(=O)c1ccc(C(=O)OC)cc1)c1ccc(C(=O)OC)cc1` (stereo not given), the AC50 was 15.8 µM (active). For `CC1(C)C2([N+](=O)[O-])CN3CC1([N+](=O)[O-])CN(C2)C3c1ccccc1` (stereo not given), the activity, negative = inhibition was 0.512% [at 2.29 µM]. In the case of `CN(C)CCn1c(C(=O)O)cc2ccccc21`, the “activity, negative = inhibition” value is reported as 6.42%. For `Cc1ccc2cc(C)c3nnc(SCC(=O)NCc4ccco4)n3c2c1`, the AC50 was 22.4 µM (active). With `COc1cccc(Cn2c(=O)c(-c3ccc(F)cc3)nc3cnc(N4CCNCC4)nc32)c1` the AC50 was 15.8 µM (active). `CCCNC(=O)OC[C@H]1O[C@@H](CCO/N=C2/[C@H]3O[C@@H]3[C@@H](O)[C@H]3[C@H]2CCn2c(=O)n(-c4ccccc4)c(=O)n23)C=C[C@@H]1Oc1ccc(OC)cc1` was tested, and the AC50 was 3.16 µM (active). For `COCCn1c(=O)c(-c2cc(F)cc(F)c2)nc2cnc(Oc3cccc(Cl)c3)nc21`, the AC50 was 10 µM (active). `CCC(=O)Nc1cccc(C(=O)/C=C/c2ccccc2)c1` gave an activity, negative = inhibition of -23.2% [at 11.4 µM]. For `CSc1nc(C)c2c(n1)N(c1ccc(C(C)C)cc1)CC2`, the “activity, negative = inhibition” value was -16.2%. `CN1Cc2c(C(=O)OC(C)(C)C)ncn2-c2ccsc2C1=O` was tested, and the “activity, negative = inhibition” value was 22.5%. For `Cc1nc2ccccc2n1CC(=O)N/N=C\C=C\c1ccccc1`, the “activity, negative = inhibition” value was 12.7%. For `OCC1CCCN(Cc2ccc(-c3ccccc3)cc2)C1` (stereo not given), the “activity, negative = inhibition” value was -6.47%. `CC(C)=NOCc1ccc(-c2cc(-c3ccccc3)no2)cc1` was tested, and the activity, negative = inhibition was 5.94% [at 11.4 µM]. With `O=C(O)Cn1ccnc1[N+](=O)[O-]` the activity, negative = inhibition was 1.73% [at 11.4 µM]. `COC(=O)Nc1ccc2[nH]cc(CCNC(C)=O)c2c1` was tested, and the “activity, negative = inhibition” value was -24.7%. For `CCOc1ccc(/C=C2\C(=O)c3ccccc3OC2c2ccccc2)cc1` (stereo not given), the “activity, negative = inhibition” value was 17.9%. With `COC1=C(OC)C(=O)c2ccccc2C1=O` the AC50 was 20 µM (active). Work on `CSc1ncnc2c1ncn2[C@@H]1O[C@@H](CO)[C@H](O)O[C@@H]1O` yielded an activity, negative = inhibition of -26.2% [at 11.4 µM]. In the case of `C[C@@H]1O[C@@H](O)[C@@H](O)[C@H](O)[C@H]1O`, the activity, negative = inhibition is reported as -3.34% [at 11.4 µM]. With `COc1cccc(Cn2c(=O)c(-c3cccs3)nc3cncnc32)c1` the AC50 was 5.01 µM (active). For `Clc1ccccc1-c1nc(N2CCNCC2)c2ccccc2n1`, the AC50 was 25.1 µM (active). For `Cc1cc(C(F)F)n2nc(C(=O)Nc3cccnc3Cl)nc2n1`, the activity, negative = inhibition was 2.46% [at 2.29 µM]. Compound `CC1CCN(S(=O)(=O)c2ccc3c(c2)C(=NO)c2cc(S(=O)(=O)N4CCC(C)CC4)ccc2-3)CC1` has an activity, negative = inhibition of -0.656% [at 2.29 µM]. In the case of `COc1ccc(-n2c(C)n[nH]c2=O)cc1OC`, the “activity, negative = inhibition” value is reported as 2.19%. `Cn1c(SCC(=O)c2ccc3c(c2)Cc2ccccc2-3)nnc1-c1ccccc1` was tested, and the AC50 was 8.91 µM (active). In the case of `CC(=O)c1c(O)cc(=O)n(-c2ccccc2)c1-c1cccc2ccccc12`, the “activity, negative = inhibition” value is reported as 5.76%. For `CCNc1ncc2nc(-c3ccc(F)cc3)c(=O)n(C[C@H]3CCCO3)c2n1`, the “activity, negative = inhibition” value was -18.2%. For `C[C@H]1C2=C3C(CC[C@H]4C(OCc5ccc(F)cc5C(F)(F)F)OC[C@](C)([C@@H]34)N(C(=O)OC(C)(C)C)C2)C(CO)C1CO` (stereo not given in full), the AC50 was 15.8 µM (active). `CCCSc1nc(C)cc(C)c1C(N)=O` was tested, and the “activity, negative = inhibition” value was 9.69%. In the case of `CCCC[C@@H]1C[C@H]1C(NC(=O)c1cccs1)c1ccc(Cl)cc1` (stereo not given in full), the AC50 is reported as 5.01 µM (active). With `c1cncc(-c2cncnc2NCc2cccs2)c1` the AC50 was 2 µM (active). With `COc1ccc(OC)c2[nH]c(=O)c(CCNC(=O)C3CCCCC3)cc12` the AC50 was 8.91 µM (active). In the case of `Cc1sc(NC(=O)/C=C/c2ccc(C(C)C)cc2)c(C#N)c1C`, the “activity, negative = inhibition” value is reported as -11.7%. `CN1CCN(c2ncc3nc(-c4cccc(C#N)c4)c(=O)n(CCC#N)c3n2)CC1` was tested, and the “activity, negative = inhibition” value was -11.8%. `Cc1cc(C)n(-c2ccc(Cl)c(C(=O)O)n2)n1` was tested, and the “activity, negative = inhibition” value was -24.8%. With `COc1ccc(C(=O)Nc2cc(OC)cc(OC)c2)cc1` the AC50 was 14.1 µM (active). `CCN1CCCC1CNC(=O)C(=O)Nc1ccccc1OC` (stereo not given) was tested, and the “activity, negative = inhibition” value was -20.6%. `O=C(CNC(=O)/C(=C\c1ccccc1)NC(=O)c1ccc(Br)cc1)OCc1ccccc1` was tested, and the AC50 was 0.2 µM (active). In the case of `CC(C)(C)c1ccc(OC(=O)Cn2c(C(F)(F)F)nc3ccccc32)cc1`, the “activity, negative = inhibition” value is reported as 23%. `CN1C(C(=O)Nc2ccccn2)=C(O)c2sccc2S1(=O)=O` gave an activity, negative = inhibition of -6.16% [at 25.6 µM]. With `CCN(CC)c1nc2ccccc2[nH]1` the “activity, negative = inhibition” value was -13.8%. With `CC(C)[C@H](N)c1nnc(SC/C=C/c2ccccc2)o1` the AC50 was 1.26 µM (active). `Cc1cc(C(=O)N[C@@H](c2ccccc2)[C@]2(C)C[C@H]2[C@@H](C)C(=O)Nc2ccc3ccccc3c2)n(C)n1` was tested, and the AC50 was 0.794 µM (active). For `O=c1[nH][nH]c(C(F)(F)F)c1C=Nc1ccccc1Cl`, the “activity, negative = inhibition” value was -10.9%. For `NCCSc1nc(-c2ccccc2)c(-c2ccccc2)o1`, the activity, negative = inhibition was -23.1% [at 11.4 µM]. For `Cc1cc(C)cc(OCC(=O)Nc2ccc3c4c(cccc24)CC3)c1`, the “activity, negative = inhibition” value was -27%. With `Cc1cccc(NC(=O)CC2Nc3cccc4cccc(c34)NC2=O)c1` (stereo not given) the AC50 was 2.51 µM (active). With `Cn1ccnc1SCC(=O)Nc1sccc1C#N` the AC50 was 14.1 µM (active). For `CC1(C)SC(=S)N(Cc2ccc3c(c2)OCO3)C1N(O)C(=O)NC1CCCCC1` (stereo not given), the AC50 was 1.12 µM (active). `O=c1sc2ccccc2n1CCCOc1ccccc1` was tested, and the AC50 was 17.8 µM (active). Work on `FC(F)(F)c1nc(N2CCCC2)ncc1-c1nnnn1-c1ccccc1` yielded an activity, negative = inhibition of 21% [at 2.29 µM]. In the case of `Cn1c(CNS(=O)(=O)c2ccc(F)cc2)n[nH]c1=S`, the “activity, negative = inhibition” value is reported as -10.2%. For `COc1cccc(OC)c1OCCNC[C@@H]1COc2ccccc2O1`, the AC50 was 2 µM (active) and 2.51 µM (active). `COc1ncc2nc(-c3cn(C)c4ccccc34)c(=O)n(Cc3ccc(F)cc3)c2n1` was tested, and the AC50 was 6.31 µM (active). In the case of `Cc1ccc(N2C(=O)C(Cl)=C(NCc3ccccc3)C2=O)c(C)c1`, the “activity, negative = inhibition” value is reported as -82.7%. For `COc1ccc2[nH]cc(CCNc3ncncc3-c3ccccc3CN(C)C)c2c1`, the AC50 was 0.631 µM (active). With `NC(=O)CC(c1ccccc1)c1ccco1` (stereo not given) the “activity, negative = inhibition” value was -3.81%. `CCCNc1nc(NCC)nc(OC)n1` was tested, and the “activity, negative = inhibition” value was 5.69%. For `Cc1c(Cl)c([N+](=O)[O-])nn1CC(=O)Nc1c(C)n(C)n(-c2ccccc2)c1=O`, the “activity, negative = inhibition” value was -28.3%. In the case of `O=[N+]([O-])c1ccc(N2CCCC2)cc1NCc1ccccc1`, the AC50 is reported as 15.8 µM (active). In the case of `COCCn1c(=O)c(-c2cn(C)c3ccccc23)nc2cncnc21`, the AC50 is reported as 3.16 µM (active). For `COc1cc([C@@H](O)CO)ccc1OS(=O)(=O)O`, the “activity, negative = inhibition” value was 2.06%. With `C=CC[N+]1(CC#CCOC(c2ccccc2)c2ccccc2)CCOCC1` the “activity, negative = inhibition” value was -28.5%. `CN(C)CC/C=C1\c2ccccc2CSc2ccccc21` was tested, and the activity, negative = inhibition was -2.26% [at 25.6 µM]. `COc1cccc2cc3c(=O)oc4ccccc4c3nc12` was tested, and the “activity, negative = inhibition” value was -6.03% [at 2.29 µM]. In the case of `Cc1sc(N/N=C/c2cccnc2)nc1-c1ccccc1`, the activity, negative = inhibition is reported as 20.5% [at 2.29 µM]. For `Cc1ccnc(NCn2nnc3ccccc32)c1`, the “activity, negative = inhibition” value was -7.54%. `CC1=C(C(=O)N2CCCCCC2)C2(CCC(C)CC2)OC1=O` (stereo not given) was tested, and the AC50 was 11.2 µM (active). For `CN(N=O)C(=O)N[C@H]1C(O)OC(CO)[C@@H](O)[C@H]1O` (stereo not given in full), the “activity, negative = inhibition” value was -11.7%. `CC[C@H](C(=O)c1cccs1)C(O)(C(F)(F)F)C(F)(F)F` was tested, and the activity, negative = inhibition was -6.43% [at 11.4 µM]. `COCCn1c(=O)c(-c2ccc(OC)cc2)nc2cnc(N3CCOCC3)nc21` was tested, and the “activity, negative = inhibition” value was -11.4%. `Cc1ccc2ccccc2c1CSc1nc(N)nc2c1ncn2CC(C)C` was tested, and the “activity, negative = inhibition” value was -24.4% [at 11.4 µM]. With `c1cncc(-c2ccc3ncnc(NCCN4CCOCC4)c3c2)c1` the AC50 was 12.6 µM (active). With `c1ccc(-c2ccc(N3CC[C@@]4(CCCNC4)C3)cc2)cc1` the “activity, negative = inhibition” value was -22%. For `CN(Cc1ccco1)c1cc(-c2cccc(C#N)c2)ncn1`, the “activity, negative = inhibition” value was -4.27%.
